# Assay results as given in PubChem BioAssay AID1159580 (chemical genetic matrix, 2015).
# Values joined by “and” are separate entries in the source; they are usually repeats but may differ in a detail not shown here. Equal entries are not always repeated. The whole screen tested about 5,500 compounds, of which about 2,000 (36%) were called active. Not shown: some 18% with an inconclusive outcome. Some of the results follow. Unmarked numbers belong to inactive results. Cut-off read from the data, not from the text of the source: active = normalized growth mostly below about 0.91 (no sharp cut-off); inconclusive = no clear call, values can overlap the other calls; inactive = mostly above about 0.92.
# Assay: chemical genetic growth profiling, strain panel (AID 1159580);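 note: tested at 20 µM; growth read once vehicle control cultures reached saturation at 30 °C; 1 = growth at the plate median or of vehicle wells; lower values mean less growth of the strain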
# Conditions: S. cerevisiae deletion strains, growth OD
structure (smiles),measurement,setting,value
O=C1C=CC(=O)c2c(O)cccc21,normalized growth,"locus YAL021C, strain ccr4, active compounds read low",1.01
same,normalized growth,"locus YAL026C, strain drs2, active compounds read low",0.951
same,normalized growth,"locus YAL030W, strain snc1, active compounds read low",0.965
same,normalized growth,"locus YBL061C, strain skt5, active compounds read low",0.976
same,normalized growth,"locus YBR009C, strain hhf1, active compounds read low",0.966
same,normalized growth,"locus YBR021W, strain FUR4, active compounds read low",1.09
same,normalized growth,"locus YBR023C, strain chs3, active compounds read low",0.973
same,normalized growth,"locus YBR171W, strain sec66, active compounds read low",1
same,normalized growth,"locus YBR229C, strain ROT2, active compounds read low",0.955
same,normalized growth,"locus YBR231C, strain swc5, active compounds read low",0.876 (active)
same,normalized growth,"locus YBR279W, strain paf1, active compounds read low",0.974
same,normalized growth,"locus YCL011C, strain gbp2, active compounds read low",0.978
same,normalized growth,"locus YCL016C, strain dcc1, active compounds read low",0.975
same,normalized growth,"locus YCL029C, strain bik1, active compounds read low",0.983
same,normalized growth,"locus YCL069W, strain vba3, active compounds read low",0.971
same,normalized growth,"locus YCR088W, strain abp1, active compounds read low",0.981
same,normalized growth,"locus YDL005C, strain med2, active compounds read low",1
same,normalized growth,"locus YDL035C, strain GPR1, active compounds read low",0.993
same,normalized growth,"locus YDL040C, strain nat1, active compounds read low",1
same,normalized growth,"locus YDL074C, strain BRE1, active compounds read low",1.02
same,normalized growth,"locus YDL101C, strain DUN1, active compounds read low",0.966
same,normalized growth,"locus YDL134C, strain PPH21, active compounds read low",0.967
same,normalized growth,"locus YDL185W, strain tfp1, active compounds read low",0.961
same,normalized growth,"locus YDL192W, strain arf1, active compounds read low",0.972
same,normalized growth,"locus YDR001C, strain nth1, active compounds read low",0.991
same,normalized growth,"locus YDR069C, strain doa4, active compounds read low",0.956
same,normalized growth,"locus YDR101C, strain arx1, active compounds read low",1.03
same,normalized growth,"locus YDR137W, strain rgp1, active compounds read low",0.708 (active)
same,normalized growth,"locus YDR159W, strain sac3, active compounds read low",0.838 (active)
same,normalized growth,"locus YDR162C, strain NBP2, active compounds read low",0.912
same,normalized growth,"locus YDR195W, strain ref2",1.03
same,normalized growth,"locus YDR297W, strain sur2, active compounds read low",1.01
same,normalized growth,"locus YDR318W, strain mcm21, active compounds read low",0.962
same,normalized growth,"locus YDR334W, strain swr1, active compounds read low",0.879 (active)
same,normalized growth,"locus YDR335W, strain msn5, active compounds read low",0.975
same,normalized growth,"locus YDR388W, active compounds read low",0.99
same,normalized growth,"locus YDR392W, strain spt3, active compounds read low",0.596 (active)
same,normalized growth,"locus YDR502C, strain sam2, active compounds read low",1.01
same,normalized growth,"locus YEL003W, strain gim4, active compounds read low",0.969
same,normalized growth,"locus YEL037C, strain rad23, active compounds read low",0.973
same,normalized growth,"locus YEL061C, strain CIN8 (second series), active compounds read low",0.983
same,normalized growth,"locus YEL061C, strain CIN8, active compounds read low",0.982
same,normalized growth,"locus YER015W, strain faa2, active compounds read low",0.956
same,normalized growth,"locus YER016W, strain bim1, active compounds read low",1.02
same,normalized growth,"locus YER110C, active compounds read low",0.972
same,normalized growth,"locus YER111C, strain swi4, active compounds read low",1.13 [resistant] (active)
same,normalized growth,"locus YER155C, strain BEM2 (second series), active compounds read low",0.766 (active)
same,normalized growth,"locus YER155C, strain BEM2, active compounds read low",1
same,normalized growth,"locus YER167W, strain BCK2, active compounds read low",0.984
same,normalized growth,"locus YFR010W, strain ubp6, active compounds read low",0.907
same,normalized growth,"locus YGL078C, strain dbp3, active compounds read low",1.04
same,normalized growth,"locus YGL086W, strain mad1, active compounds read low",1.02
same,normalized growth,"locus YGL167C, strain pmr1, active compounds read low",0.961
same,normalized growth,"locus YGL173C, strain kem1, active compounds read low",0.938
same,normalized growth,"locus YGL227W, strain vid30, active compounds read low",1.04
same,normalized growth,"locus YGL240W, strain doc1, active compounds read low",0.817 (active)
same,normalized growth,"locus YGL248W, strain PDE1, active compounds read low",0.955
same,normalized growth,"locus YGL253W, strain hxk2, active compounds read low",0.979
same,normalized growth,"locus YGR078C, strain PAC10, active compounds read low",0.958
same,normalized growth,"locus YGR135W, strain pre9, active compounds read low",0.966
same,normalized growth,"locus YGR229C, strain SMI1, active compounds read low",0.97
same,normalized growth,"locus YGR252W, strain gcn5, active compounds read low",1.03
same,normalized growth,"locus YHR013C, strain ard1, active compounds read low",0.894
same,normalized growth,"locus YHR027C, strain rpn1, active compounds read low",0.954
same,normalized growth,"locus YHR030C, strain SLT2, active compounds read low",0.993 and 0.875
same,normalized growth,"locus YHR079C, strain IRE1 (second series), active compounds read low",0.997
same,normalized growth,"locus YHR079C, strain IRE1, active compounds read low",0.972
same,normalized growth,"locus YHR094C, strain hxt1, active compounds read low",1
same,normalized growth,"locus YHR129C, strain ARP1, active compounds read low",0.991
same,normalized growth,"locus YHR142W, strain chs7, active compounds read low",0.992
same,normalized growth,"locus YHR200W, strain rpn10, active compounds read low",0.963
same,normalized growth,"locus YIL066C, strain RNR3, active compounds read low",0.965
same,normalized growth,"locus YIL073C, strain SPO22, active compounds read low",0.933
same,normalized growth,"locus YIL125W, strain kgd1, active compounds read low",0.997
same,normalized growth,"locus YIR030C, strain dcg1, active compounds read low",1
same,normalized growth,"locus YJL092W, strain hpr5, active compounds read low",0.987
same,normalized growth,"locus YJL095W, strain BCK1 (second series), active compounds read low",0.946
same,normalized growth,"locus YJL095W, strain BCK1, active compounds read low",0.903 and 0.941
same,normalized growth,"locus YJL115W, strain asf1, active compounds read low",0.969
same,normalized growth,"locus YJL129C, strain trk1, active compounds read low",1.02
same,normalized growth,"locus YJL134W, strain LCB3, active compounds read low",0.984
same,normalized growth,"locus YJL154C, strain vps35, active compounds read low",0.974
same,normalized growth,"locus YJL164C, strain tpk1, active compounds read low",0.953
same,normalized growth,"locus YJL166W, strain qcr8, active compounds read low",0.935
same,normalized growth,"locus YJL168C, strain set2, active compounds read low",0.988
same,normalized growth,"locus YJL187C, strain SWE1 (second series), active compounds read low",0.964
same,normalized growth,"locus YJL187C, strain SWE1, active compounds read low",0.987
